Compounds without any hit were thinned out: in the full panel of roughly 79,000, 15% have a hit. Values without a mark were called inactive. The source made the active and inactive calls. Rule as the data show it: active = growth inhibition above about 70%; inactive = the rest.

Assay [1] can be described thus: NCI Yeast Anticancer Drug Screen. Data for the rad50 strain (AID 155).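 Also: 0% = growth of vehicle-only cultures of the same strain.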 The conditions noted are these: S. cerevisiae rad50 strain growth inhibition, stronger effect = higher value. A digest of the protocol: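 Yeast carrying a defined DNA repair defect were exposed to test compounds, and growth was compared with vehicle-treated controls to give percent inhibition.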
Assay [2] can be described thus: NCI Yeast Anticancer Drug Screen. Data for the mec2-1 strain (AID 157). The following applies: S. cerevisiae mec2-1 strain, stronger effect = higher value. A digest of the protocol: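 Vehicle-treated cultures served as reference for growth inhibition of compound-exposed mec2-1 yeast.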
A short description of assay [3]: NCI Yeast Anticancer Drug Screen. Data for the sgs1 mgt1 strain (AID 161).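 Also: 0% = growth of cultures given vehicle only.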 The following applies: S. cerevisiae sgs1 mgt1 strain, stronger effect = higher value. The procedure, abridged:
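Genetically altered yeast, compound exposure, growth inhibition relative to vehicle.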

Assay [4] in a line: NCI Yeast Anticancer Drug Screen. Data for the cln2 rad14 strain (AID 165).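 Also: 0% = growth equal to vehicle treated cultures.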 The conditions noted are these: S. cerevisiae cln2 rad14 strain, stronger effect = higher value. The procedure, abridged:
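Each compound was tested on cln2 rad14 yeast. Inhibition of growth was calculated against vehicle-exposed controls.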

Assay [5] can be described thus: NCI Yeast Anticancer Drug Screen. Data for the bub3 strain (AID 167). The following applies: S. cerevisiae bub3 mutant strain, stronger effect = higher value. A digest of the protocol:
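Compounds were applied to a genetically altered yeast strain carrying a cell-cycle control defect. Growth inhibition was scored against vehicle-treated controls.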

Assay [6] in a line: NCI Yeast Anticancer Drug Screen. Data for the mlh1 rad18 strain (AID 175). The following applies: S. cerevisiae mlh1 rad18 strain growth inhibition, stronger effect = higher value. The procedure, abridged:
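Vehicle-treated cultures served as the reference for growth inhibition in a yeast strain carrying DNA damage repair alterations exposed to each compound.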

Where [7] appears, read: at 5.0 µM (retest, dose inferred, filed as 0.5).
[8] abbreviates: at 50.0 µM (retest, dose inferred, filed as 5.0).

Consider `CC(C)=CCCC(C)C1=C(O)C(=O)C(C)=CC1=O` (configuration not stated), for which the growth inhibition in assay [1] (setting [7]) was 25%; in assay [1] (setting [8]), 97% (active); in assay [1] (at 50.0 µM), 88.8% (active); in assay [2] (setting [7]) it was 19%; in assay [2] (setting [8]), 98% (active); in assay [2] (at 50.0 µM) it was 93.3% (active). In addition, the growth inhibition is 15% in assay [3] (setting [7]); 99% (active) in assay [3] (setting [8]); 90.8% (active) in assay [3] (at 50.0 µM); 24% in assay [4] (setting [7]); 86% (active) in assay [4] (setting [8]); 70% in assay [4] (at 50.0 µM). Also, the growth inhibition in assay [5] (setting [7]) is 19%; in assay [5] (setting [8]) it was 99% (active); in assay [5] (at 50.0 µM) it was 90.6% (active); in assay [6] (setting [7]), 25%; in assay [6] (setting [8]) it was 98% (active); in assay [6] (at 50.0 µM), 87% (active).

`CCCCCCCCCCCC1N=C(N)N=C(N)N1c1cccc(Br)c1` (configuration not stated): the growth inhibition was 99% (active) in assay [1] (setting [7]); 97% (active) in assay [1] (setting [8]); 97.5% (active) in assay [1] (at 50.0 µM); 100% (active) in assay [2] (setting [7]); 97% (active) in assay [2] (setting [8]); 97.7% (active) in assay [2] (at 50.0 µM). Moreover, the growth inhibition in assay [3] (setting [7]) is 98% (active); in assay [3] (setting [8]), 98% (active); in assay [3] (at 50.0 µM), 99.2% (active); in assay [4] (setting [7]), 99% (active); in assay [4] (setting [8]), 96% (active); in assay [4] (at 50.0 µM), 96.2% (active). In addition, the growth inhibition in assay [5] (setting [7]) is 99% (active); in assay [5] (setting [8]), 98% (active); in assay [5] (at 50.0 µM), 97% (active); in assay [6] (setting [7]), 99% (active); in assay [6] (setting [8]), 97% (active); in assay [6] (at 50.0 µM) it was 98.3% (active).

For `Oc1ccc(Nc2ccc3ccccc3c2)cc1`, the growth inhibition in assay [1] (setting [7]) was 9%; in assay [1] (setting [8]) it was 97% (active); in assay [1] (at 50.0 µM), 97.5% (active); in assay [2] (setting [7]) it was -5%; in assay [2] (setting [8]) it was 98% (active); in assay [2] (at 50.0 µM), 98.5% (active). The growth inhibition in assay [3] (setting [7]) was 3%; in assay [3] (setting [8]), 98% (active); in assay [3] (at 50.0 µM), 88.9% (active); in assay [4] (setting [7]), -5%; in assay [4] (setting [8]) it was 98% (active); in assay [4] (at 50.0 µM), 97.5% (active). Further, the growth inhibition is -5% in assay [5] (setting [7]); 96% (active) in assay [5] (setting [8]); 98% (active) in assay [5] (at 50.0 µM); -1% in assay [6] (setting [7]); 98% (active) in assay [6] (setting [8]); 97.6% (active) in assay [6] (at 50.0 µM).

On to `CC1=CC[C@@H]2[C@@H](CC[C@@]2(C)O)C(C)(C)[C@H]1CC[C@@H]1[C@@]2(C)CCC(=O)C(C)(C)O[C@@H]2CC[C@]1(C)O`, for which the growth inhibition in assay [1] (setting [7]) is 20%; in assay [1] (setting [8]) it was 57%; in assay [1] (at 50.0 µM) it was 74.8% (active); in assay [2] (setting [7]) it was 13%; in assay [2] (setting [8]), 37%; in assay [2] (at 50.0 µM), 62.9%. The growth inhibition was -1% in assay [3] (setting [7]); 78% (active) in assay [3] (setting [8]); 72.2% (active) in assay [3] (at 50.0 µM); 16% in assay [4] (setting [7]); 70% (active) in assay [4] (setting [8]); 55.2% in assay [4] (at 50.0 µM). Also, the growth inhibition in assay [5] (setting [7]) was 10%; in assay [5] (setting [8]), 73% (active); in assay [5] (at 50.0 µM) it was 62.1%; in assay [6] (setting [7]), 25%; in assay [6] (setting [8]), 62%; in assay [6] (at 50.0 µM) it was 22.9%.

For `COC(=O)[C@]1(C)CCC[C@]2(C)c3ccc(C(C)C)cc3C(=O)[C@@H](Br)[C@@H]12`, the growth inhibition was 0% in assay [1] (setting [7]); 9% in assay [1] (setting [8]); 74.2% (active) in assay [1] (at 50.0 µM); -2% in assay [2] (setting [7]); 46% in assay [2] (setting [8]); 51.9% in assay [2] (at 50.0 µM). Further, the growth inhibition was 3% in assay [3] (setting [7]); 58% in assay [3] (setting [8]); 63.5% in assay [3] (at 50.0 µM); -12% in assay [4] (setting [7]); 44% in assay [4] (setting [8]); 22.1% in assay [4] (at 50.0 µM). In addition, the growth inhibition in assay [5] (setting [7]) was 2%; in assay [5] (setting [8]), 52%; in assay [5] (at 50.0 µM), 82.4% (active); in assay [6] (setting [7]) it was -11%; in assay [6] (setting [8]), 49%; in assay [6] (at 50.0 µM), 71.8% (active).

Regarding `NNc1ccc(Cl)cc1Cl`, the growth inhibition is 79% (active) in assay [1] (setting [7]); 97% (active) in assay [1] (setting [8]); 98.4% (active) in assay [1] (at 50.0 µM); 54% in assay [2] (setting [7]); 99% (active) in assay [2] (setting [8]); 99.4% (active) in assay [2] (at 50.0 µM). The growth inhibition in assay [3] (setting [7]) was 66%; in assay [3] (setting [8]) it was 98% (active); in assay [3] (at 50.0 µM), 50.6%; in assay [4] (setting [7]) it was 75% (active); in assay [4] (setting [8]), 99% (active); in assay [4] (at 50.0 µM), 58.6%. Besides, the growth inhibition in assay [5] (setting [7]) is 85% (active); in assay [5] (setting [8]), 98% (active); in assay [5] (at 50.0 µM), 98.8% (active); in assay [6] (setting [7]) it was 77% (active); in assay [6] (setting [8]), 98% (active); in assay [6] (at 50.0 µM) it was 48.1%.

For the compound `C=C1C(=O)OC2CC1C(OC(=O)/C=C/c1ccccc1)C/C(C)=C/CC/C(C)=C/CCC2(C)O` (configuration not stated), the growth inhibition in assay [1] (setting [7]) was 50%; in assay [1] (setting [8]) it was 93% (active); in assay [1] (at 50.0 µM), 82.8% (active); in assay [2] (setting [7]) it was 54%; in assay [2] (setting [8]), 96% (active); in assay [2] (at 50.0 µM), 81.7% (active). Also, the growth inhibition in assay [3] (setting [7]) is 60%; in assay [3] (setting [8]), 95% (active); in assay [3] (at 50.0 µM), 84.8% (active); in assay [4] (setting [7]) it was 84% (active); in assay [4] (setting [8]), 95% (active); in assay [4] (at 50.0 µM), 83% (active). The growth inhibition in assay [5] (setting [7]) is 88% (active); in assay [5] (setting [8]), 95% (active); in assay [5] (at 50.0 µM), 80% (active); in assay [6] (setting [7]), 77% (active); in assay [6] (setting [8]), 94% (active); in assay [6] (at 50.0 µM) it was 75.9% (active).

With `S=C=Nc1ccc(N2CCOCC2)cc1`, the growth inhibition in assay [1] (setting [7]) was 96% (active); in assay [1] (setting [8]), 99% (active); in assay [1] (at 50.0 µM), 99.3% (active); in assay [2] (setting [7]) it was 31%; in assay [2] (setting [8]) it was 100% (active); in assay [2] (at 50.0 µM) it was 99.7% (active). For the same compound, the growth inhibition was 41% in assay [3] (setting [7]); 99% (active) in assay [3] (setting [8]); 99.7% (active) in assay [3] (at 50.0 µM); 10% in assay [4] (setting [7]); 99% (active) in assay [4] (setting [8]); 96.3% (active) in assay [4] (at 50.0 µM). Also, the growth inhibition in assay [5] (setting [7]) is 26%; in assay [5] (setting [8]), 98% (active); in assay [5] (at 50.0 µM), 99.2% (active); in assay [6] (setting [7]), 33%; in assay [6] (setting [8]), 99% (active); in assay [6] (at 50.0 µM), 99.2% (active).

As to `CC1(C)CCC2(C(=O)O)C(O)CC3(C)C(=CCC4C5(C)CCC(OC6OCC(O)C(O)C6OC6OCC(O)C(O)C6OC6OCC(O)C(OC7OC(CO)C(O)C(O)C7O)C6O)C(C)(C)C5CCC43C)C2C1` (configuration not stated), the growth inhibition in assay [1] (setting [7]) is 8%; in assay [1] (setting [8]), 99% (active); in assay [1] (at 50.0 µM), 77.3% (active); in assay [2] (setting [7]), 7%; in assay [2] (setting [8]) it was 99% (active); in assay [2] (at 50.0 µM) it was 87.3% (active). Further, the growth inhibition was 6% in assay [3] (setting [7]); 99% (active) in assay [3] (setting [8]); 88% (active) in assay [3] (at 50.0 µM); 5% in assay [4] (setting [7]); 99% (active) in assay [4] (setting [8]); 86.6% (active) in assay [4] (at 50.0 µM). Moreover, the growth inhibition in assay [5] (setting [7]) was 17%; in assay [5] (setting [8]) it was 100% (active); in assay [5] (at 50.0 µM) it was 86.5% (active); in assay [6] (setting [7]), 14%; in assay [6] (setting [8]), 99% (active); in assay [6] (at 50.0 µM), -30.2%.

The values above are taken from PubChem BioAssay (NCI).
